# High-throughput results (PubChem BioAssay)
# TDP1 block = qHTS Assay for Inhibitors of Tyrosyl-DNA Phosphodiesterase (TDP1). Tyrosyl-DNA phosphodiesterase 1 (Homo sapiens), Q9NUW8. Potency, µM (highest dose often 130 µM), inactives show top-dose activity change, negative = inhibition, usual class: inhibitors. recombinant TDP1, AlphaScreen DNA substrate cleavage. actives 0.28% (n = 350,000); note: potency is the fitted concentration of half-maximal effect; nearly all actives have a fitted effect of over 40% in size
# Target sequence (Q9NUW8 whole entry, looked up): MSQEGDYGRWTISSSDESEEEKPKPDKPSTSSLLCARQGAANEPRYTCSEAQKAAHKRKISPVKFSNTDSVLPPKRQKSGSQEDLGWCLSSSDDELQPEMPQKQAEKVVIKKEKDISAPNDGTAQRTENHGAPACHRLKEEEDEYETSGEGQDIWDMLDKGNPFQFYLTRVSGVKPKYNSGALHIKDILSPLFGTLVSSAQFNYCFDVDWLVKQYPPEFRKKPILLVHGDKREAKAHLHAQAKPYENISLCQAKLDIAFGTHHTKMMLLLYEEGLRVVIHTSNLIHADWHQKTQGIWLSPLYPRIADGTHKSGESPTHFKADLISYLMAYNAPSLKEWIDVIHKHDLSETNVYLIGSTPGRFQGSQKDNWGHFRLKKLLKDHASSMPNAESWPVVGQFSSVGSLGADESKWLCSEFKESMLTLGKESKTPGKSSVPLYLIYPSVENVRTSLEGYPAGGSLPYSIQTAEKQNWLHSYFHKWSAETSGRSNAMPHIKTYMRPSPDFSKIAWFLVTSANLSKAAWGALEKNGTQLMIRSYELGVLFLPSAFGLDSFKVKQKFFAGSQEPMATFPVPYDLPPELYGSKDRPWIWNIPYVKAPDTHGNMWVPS
#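 Compounds were preincubated with Tdp1 (1 nM final) for 15 min at room temperature before substrate (15 nM final) started a 5 min reaction; beads (10 ug/ml final) were then added for 10 min before AlphaScreen detection.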
# ELG1 repair inh = qHTS screen for small molecules that inhibit ELG1-dependent DNA repair in human embryonic kidney (HEK293T) cells expressing luciferase-tagged ELG1. HEK293T ELG1-luciferase reporter, luminescence, 16 h; DNA damage induced by 5-fluorouridine. Potency, µM (series often up to 46.1 µM), for inactives: at the top dose activity change, negative = inhibition, actives largely listed as inhibitors. actives 2.3% (n = 330,000). AID 504467, 2011; note: potency is the fitted concentration of half-maximal effect; nearly all actives have a fitted effect of over 55% in size
#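 DMSO vehicle served as the neutral condition. Each well held 2,000 cells given 5-fluorouridine plus compound; after 16 hr at 37 °C/5% CO2, ONE-Glo was added and luciferase measured 30 min later.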
# DT40 TDP1 CPT = qHTS for Inhibitors of human tyrosyl-DNA phosphodiesterase 1 (TDP1): qHTS in cells in presence of CPT. chicken DT40 Tdp1-/-;hTDP1 cells + 20 nM CPT, ATP luminescence, 48 h. Potency, µM (highest dose often 46.2 µM), without a hit: top-dose activity change, negative = growth inhibition, most hits filed as inhibitors. actives 12% (n = 420,000). AID 686979, 2013; note: potency is the fitted concentration of half-maximal effect; nearly all actives have a fitted effect of over 55% in size
#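 Chicken DT40 Tdp1-/- cells complemented with human TDP1, 400 cells/well, exposed to compounds plus 20 nM camptothecin for at least 48 h at 37 C; viability read as ATP content by CellTiter-Glo luminescence.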
# DT40 TDP1 no CPT = qHTS for Inhibitors of human tyrosyl-DNA phosphodiesterase 1 (TDP1): qHTS in cells in absence of CPT | DT40 Tdp1-/- hTDP1 cells, no CPT, ATP luminescence, 48 h | Potency, µM (doses to about 46.2 µM), for the others: at the highest dose activity change, negative = growth inhibition, usual class: inhibitors | actives 15% (n = 420,000); note: potency is the fitted concentration of half-maximal effect; nearly all actives have a fitted effect of over 55% in size
#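 Growth of hTDP1-complemented DT40 Tdp1-knockout cells is measured by ATP luminescence after at least 48 hr compound exposure at 37 °C, with DMSO substituting for the 20 nM CPT used in the parallel screen.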
# Giardia killer = Small Molecules that selectively kill Giardia lamblia: qHTS | Giardia lamblia trophozoite viability | activity change, % at 7.66 µM, hits read low | actives 0.15% (n = 340,000) | AID 540267, 2011; in the data active = activity change below about -80%; inconclusive = between about -30% and that limit;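 note: parasites exposed to compound for two days anaerobically before the ATP read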
#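 ATP-content bioluminescence gauges trophozoite survival. Cells (100/well) receive compound and incubate anaerobically for 48 hrs at 37 deg C; detection reagent follows for 15-30 min at room temperature.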
# IL1B secr inh = qHTS for Inhibitors of Inflammasome Signaling: IL-1-beta AlphaLISA Primary Screen; activity change, % at 57.5 µM; actives 4.7% (n = 360,000); THP-1 LPS/ATP IL-1B secretion, AlphaLISA, 16 h; stronger effect = lower value; in the data active = activity change below about -50%; inconclusive = mostly about -30% to -49%
#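 Secreted IL-1B measured by AlphaLISA bead assay after 16 h compound exposure of THP-1 cells; compounds (final up to 57.5 uM) added 1 h before LPS (250 ng/mL) and ATP (1.25 mM) stimulation; lower signal means less secretion.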
# * hit, by the source's call; i = inactive; ? = inconclusive; . = no result shown; [ ] = remark or other dose. In the library only some 19% were active in any assay of this set; here they are far more common. Unless noted, calls come from the whole dose curve; as a rule, active = well fitted curve in the direction sought with a large enough effect; inconclusive = small, poorly fitted or top-dose-only effect, or another doubt; inactive = no such curve, though single readings can be large; an effect the other way counts as inactive or inconclusive. % is set by controls: 0 for no effect and ±100 for the full control effect.
SMILES,TDP1 block,ELG1 repair inh,DT40 TDP1 CPT,DT40 TDP1 no CPT,Giardia killer,IL1B secr inh
O=C(NC1CCCC1)C(c1cccs1)N(CC1CCCO1)C(=O)Cc1cccs1 (stereo not drawn),0%,-5%,?,21µM*,-7,6
CN(Cc1ccco1)c1ncncc1-c1ccccc1C(F)(F)F,.,.,12%,4%,.,.
C=C(C)CSc1nc2c(c(=O)[nH]c(=O)n2C)n1CCC(C)C,-1%,?,15µM*,16µM*,-1,50
O=C(COC(=O)C1CC2CCCC(C1)C2=O)NNC(=O)c1ccc([N+](=O)[O-])cc1 (stereo not drawn),1%,17%,-12%,-2%,3,-7
Cc1cc(C)cc(NC(=S)Nc2ccccn2)c1,8%,5%,13µM*,10µM*,1,i
COc1cccc(C(=O)NCC(=O)OCc2cc(=O)n3c(C)csc3n2)c1,1%,.,-11%,-12%,.,.
Cc1ccc(CC(=O)N(C)CC(=O)Nc2ccc(N3CCOCC3)cc2)cc1C,.,?,13µM*,-20%,2,2
CC1=CC(C)(C)NC(=S)N1c1ccc2ccccc2c1,1%,-6%,?,?,11,11
COc1ccccc1CNC(=O)CCC1N=C2c3ccccc3N=C(SCc3ccc(C)cc3)N2C1=O (stereo not drawn),5%,.,?,?,.,.
COC(=O)c1cn(CC(=O)Nc2ccccc2C)c2ccccc12,.,-7%,-3%,-17%,12,-3
CCCCc1n[nH]c2c1/C(=N/O)CC(c1ccccc1)C2 (stereo not drawn),3%,?,?,?,0,-58*
COc1ccccc1-c1nn2c(-c3ccccc3Cl)nnc2s1,-5%,9%,.,.,.,.
Cc1ccc(-c2cc(C(=O)NCCCN3CCOCC3)c3ccc(Cl)c(C)c3n2)cc1,3%,-7%,?,?,-14,-64*
CC(NC(=O)CSc1n[nH]c(-c2ccccc2Cl)n1)c1nc2ccccc2[nH]1 (stereo not drawn),0%,.,-6%,-3%,.,.
COc1ccccc1CN1C(=O)C(=O)c2cccc(C)c21,0%,.,13µM*,6.5µM*,.,.
Cc1ccc(NC(=O)Nc2nc(-c3ccc(C)s3)cs2)cc1,1%,0%,?,12µM*,7,-4
Cc1c(Cl)cccc1NC(=O)Cn1nnc2sc3c(c2c1=O)CCCC3,-4%,.,-9%,3%,.,.
CCN(CC(=O)NCc1ccc(F)cc1)CC(=O)NC1CCCC1,3%[0.0935 µM],-3%,7%,-27%,24,0
CC(=O)NC(CC(=O)N1CCCC1)c1ccccc1 (stereo not drawn),.,.,2%,3%,2,12
Cc1ccc(C)c(N2CCN(C(=O)c3cccn3-c3nnc(N4CCCCC4)s3)CC2)c1,0%,.,?,15µM*,.,.
COc1ccc(C(=O)NC(C)CCCC(C)(C)O)cc1OC1CCN(C(C)=O)CC1 (stereo not drawn),2%,0%,-1%,0%,-15,-3
CCOC(=O)c1ccccc1NC(=O)CN1CCCN(Cc2cc(C)ccc2C)S1(=O)=O,3%,.,21µM*,21µM*,.,.
Cc1cc(C(=O)N=Nc2c(O)n(C(C)C)c3ccccc23)n[nH]1,3%,-24%,?,18µM*,11,-7
Cc1ccc(C(=O)c2c(NC(=O)c3cccnc3)sc3c2CCCC3)cc1,10%,7%,-27%,-23%,11,-1
Cc1cc(C)c(S(=O)(=O)N2CCCC(C(=O)NCCC3=CCCCC3)C2)c(C)c1 (stereo not drawn),0%,?,?,21µM*,0,-6
SMILES,TDP1 block,ELG1 repair inh,DT40 TDP1 CPT,DT40 TDP1 no CPT,Giardia killer,IL1B secr inh
CCOc1cc(N2CCOCC2)c(OCC)cc1NC(=O)Cc1ccccc1,4%,-16%,-18%,?,-3,12
O=c1oc2ccccc2c(NC2CCCCC2)c1NS(=O)(=O)c1ccc(F)cc1,1%,-4%,?,?,23,-21
CN(Cc1ccccc1)Cc1nc2c(c(=O)n(C)c(=O)n2C)n1Cc1ccccc1Cl,-1%,15µM*,26µM*,12µM*,-8,-7
O=C(CN1CCN(C(=O)c2ccco2)CC1)Nc1ccccc1-c1ccccc1,5%,-15%,26µM*,?,-6,13
Clc1cccc(-n2ncc3c(N4CCN(Cc5ccccc5)CC4)ncnc32)c1,3%,.,23µM*,?,.,.
O=c1ccc(/C=C/c2ccccc2)nn1Cc1ccc(F)cc1,-4%,-25%,5%,-23%,6,-60*
CCOc1ccc(CC(=O)NCCc2csc(-c3ccc(C(F)(F)F)cc3)n2)cc1,3%,.,.,.,.,.
COc1ccc(NC(=O)CSc2nc3c(sc4ccccc43)c(=O)n2CCCN2CCCC2)cc1,8%,4%,21µM*,?,5,-19
CCCSc1ccc([C@@H]2[C@@H]3C(=O)N(C)C(=O)[C@@H]3[C@]3(C(=O)OC)CCCCN23)cc1OC,2%,-1%,?,23µM*,-9,-3
Cc1ccc(C)c(NC(=O)N2CCN(c3nnc(C)c4c(C)n(-c5ccccc5)nc34)CC2)c1,7%,.,-12%,-3%,.,.
Cc1cccc(C)c1NS(=O)(=O)c1ccc2c(c1)[C@H]1C=CC[C@H]1[C@@H](c1ccc(Cl)cc1)N2,.,.,16µM*,13µM*,.,.
Cc1ccccc1-c1nc(S(=O)(=O)c2ccccc2)c(NCCCN2CCOCC2)o1,4%,17%,?,?,0,-12
COc1ccc(N2CCN(CCNC(=O)Nc3ccc(C)c(Cl)c3)CC2)cc1,.,-22%,23µM*,16µM*,1,-30
CCOC(=O)c1sc(=S)n(CC)c1NC(=O)c1ccccc1,0%,?,-2%,-27%,5,.
O=S1(=O)CCN(Cc2ccncc2)CC1,.,.,-5%,2%,.,8
CC(=O)Oc1ccc(Oc2ccc(-c3noc(C)n3)cc2)cc1,5%,?,21µM*,12µM*,-5,0
